# High-throughput results (PubChem BioAssay)
# An excerpt weighted towards active compounds, which were near 11% of everything screened.
# IMPase Li inh = IMPase inhibition in cells with lithium potentiation | Potency, µM (series often up to 59.4 µM), for inactives: top-dose activity, negative = IMPase inhibition, most hits filed as inhibitors | actives 0.35% (n = 210,000) | AID 1457 | CHO-M1 cells, IP1 TR-FRET (IP-One), carbachol + lithium; active = well fitted curve in the direction sought with a large enough effect; inconclusive = small, poorly fitted or top-dose-only effect, or another doubt; inactive = no such curve, though single readings can be large; an effect the other way counts as inactive or inconclusive;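 also: IP1 builds up when IMPase is blocked and the TR-FRET signal falls; potency is read from the fitted curve at half-maximal effect; plate controls were basal vehicle for no effect and high inhibitor control for full effect; nearly all actives have a fitted effect of over 50% in size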
#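 Readout is a homogeneous TR-FRET IP1 immunoassay (Ex 320, Em 665 and 620), where raised cytosolic IP1 lowers signal. Cells were CHO-M1 treated 30 min at 37C with test compounds plus a little lithium; AC50 values came from Hill-equation fitting.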
# ALOX12 inhib = 12-hLO (ALOX12) enzyme inhibition; actives 0.12% (n = 150,000); Potency, µM (doses to about 57.1 µM), without a hit: at the top dose activity change, negative = inhibition, most hits filed as inhibitors; purified 12-hLO, xylenol orange hydroperoxide absorbance; P18054; active = well fitted curve in the direction sought with a large enough effect; inconclusive = small, poorly fitted or top-dose-only effect, or another doubt; inactive = no such curve, though single readings can be large; an effect the other way counts as inactive or inconclusive; also: potency is read from the fitted curve at half-maximal effect; nearly all actives have a fitted effect of over 55% in size
# Target sequence (P18054 whole entry, looked up): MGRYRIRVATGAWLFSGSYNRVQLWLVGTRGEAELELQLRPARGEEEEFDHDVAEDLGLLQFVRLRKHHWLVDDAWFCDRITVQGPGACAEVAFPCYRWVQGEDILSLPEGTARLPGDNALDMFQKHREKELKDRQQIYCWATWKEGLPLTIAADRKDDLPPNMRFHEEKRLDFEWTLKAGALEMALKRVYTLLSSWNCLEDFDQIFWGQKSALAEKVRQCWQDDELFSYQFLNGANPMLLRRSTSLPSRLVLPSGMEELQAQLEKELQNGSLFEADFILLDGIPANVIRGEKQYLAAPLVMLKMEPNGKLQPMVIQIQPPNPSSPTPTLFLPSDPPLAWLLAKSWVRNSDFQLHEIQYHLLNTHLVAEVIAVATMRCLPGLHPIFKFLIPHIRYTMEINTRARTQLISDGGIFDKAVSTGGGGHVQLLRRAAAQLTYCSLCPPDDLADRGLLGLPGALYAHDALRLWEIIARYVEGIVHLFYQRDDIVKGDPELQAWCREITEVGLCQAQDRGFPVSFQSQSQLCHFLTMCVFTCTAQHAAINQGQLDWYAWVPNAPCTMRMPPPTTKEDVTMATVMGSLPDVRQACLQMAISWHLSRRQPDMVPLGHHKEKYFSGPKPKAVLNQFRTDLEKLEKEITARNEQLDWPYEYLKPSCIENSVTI
#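 150 nM 12hLO, 25 mM Hepes pH 7.0 + 0.01% Triton X-100; cpd preinc 15 min RT; 40 uM arachidonic acid, 30 min RT; Fe-XO 30 min; A573/A405 ratio as read-out.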
# ALDH1A1 block = ALDH1A1 (human) enzyme inhibition | Purified ALDH1A1, NADH fluorescence, propionaldehyde substrate | Potency, µM (doses to about 75.3 µM), for the others: top-dose activity, negative = inhibition, actives largely listed as inhibitors | AID 1030 | actives 7.3% (n = 220,000) | P00352;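 also: potency is read from the fitted curve at half-maximal effect; plate controls were no enzyme wells and a reference inhibitor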
# HPGD inh = inhibitors of human 15-hydroxyprostaglandin dehydrogenase (HPGD); purified HPGD, NADH fluorescence kinetic, PGE2 substrate; Potency, µM, inactives show at the highest dose activity change, negative = inhibition, hits mostly inhibitors; actives 4.3% (n = 150,000); AID 894; also: potency is read from the fitted curve at half-maximal effect
#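 20 nM HPGD preincubated 15 min at room temperature with compound in 50 mM Tris-HCl pH 8, 0.01% Tween 20. Started with 1 mM NAD+ and 30 uM prostaglandin E2; NADH fluorescence (360/450 nm) read 5 times over 30-s intervals, last minus first.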
# PNC inhibitor = perinucleolar compartment assembly inhibition; PC3M PTB-GFP, PNC prevalence imaging, 16 h; stronger effect = lower value; actives 3.1% (n = 140,000); activity change (PNC), negative = inhibition, % at 10 µM; AID 2417;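 active = readout at or below -70, meaning at least 70% loss of cells showing the perinucleolar compartment, a nuclear body marking cancer cells; inconclusive = readout between -30 and a set limit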;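 also: plate controls were DMSO wells for no effect and camptothecin positive control wells for full effect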
#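 Read-out is percentage of cells bearing a perinucleolar compartment, from automated 20x imaging of fixed, Hoechst-stained PC3M PTB-GFP cells. Cells were seeded 4 h, then exposed 16 h to compound (23 nl of library stock) in duplicate plates.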
# IMPase cell inh = IMPase inhibition in cells; P97697; CHO-M1 cells, IP1 accumulation, HTRF TR-FRET ratio; inhibition (IP1 accumulation), % at 46.1 µM; 120,000 tested, under 10 active; active = well fitted curve in the direction sought with a large enough effect in the signal ratio, not every such curve was filed as active; inconclusive = small, poorly fitted or top-dose-only effect, or a change in a side signal; inactive = no such curve, though single readings can be large or run the other way; the % refers to the signal ratio;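 also: cells stimulated with carbachol in lithium chloride buffer; plate controls were DMSO basal wells for no effect and reference inhibitor wells for full effect; higher means more IMPase inhibition seen as more IP1 and lower FRET ratio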
#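 Seeded CHO-M1 cells were dosed with compound at up to 46 uM, stimulated with carbachol for 30 min, then lysed in IP-One detection reagents. Higher IP1 lowers the TR-FRET signal.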
# * hit, by the source's call; ? = inconclusive; nt = no result shown; [ ] = remark or other dose. Unless noted, calls follow the shape of the dose curve; as a rule, active = well fitted inhibition curve with a large enough effect (not every such curve was filed as active); inconclusive = small, poorly fitted or top-dose-only effect, or another doubt; inactive = no such curve, though single readings can be large or run the other way. Unless noted, % is scaled to controls: 0 for no effect and ±100 for the full control effect.
SMILES,IMPase Li inh,ALOX12 inhib,ALDH1A1 block,HPGD inh,PNC inhibitor,IMPase cell inh
C=CCNC(=O)C(=O)N/N=C/c1cccc(Br)c1,-0.2%,nt,4.8%,nt,nt,nt
COc1ccc(NC(=O)CSc2nc3[nH]ncc3c(=O)n2-c2ccccc2C)cc1OC,12.0%,0.1%,28.2µM*,-8.3%,?,nt
COc1ncc2nc(C)c(=O)n(Cc3cccs3)c2n1,1.9%,1.1%,-11.4%,-14.0%,nt,nt
Cc1ccc(C)c(NC(=O)CN2C(=O)c3cccc4cccc2c34)c1,nt,nt,nt,nt,nt,-7.8
CCOc1cc(-c2c(C#N)c(N)nc3c2CCCC3)ccc1O,2.4%[38.3 µM],-5.7%,?,?,-113.7*,2.0
COc1ccc(C2=NCC(CSc3nnnn3C)S2)cc1 (centres undefined),-2.9%[38.3 µM],-4.6%,?,-18.4%,4.9,9.3
CC1(C)OC(=O)C(=Cc2ccc[nH]2)C(=O)O1,nt,nt,15.8µM*,nt,nt,nt
O=C(c1ccc(N2CCN(C3CC(=O)N(Cc4cccs4)C3=O)CC2)cc1)c1cccnc1 (centres undefined),12.2%,nt,3.16µM*,nt,nt,nt
O=C1CCCC2=C1C(c1ccc(Br)cc1)c1c([nH]c(=S)[nH]c1=O)N2 (centres undefined),9.6%[38.3 µM],?,?,7.08µM*,-12.7,2.1
CCOC(=O)C1=CC2(CC)CCCN3CCc4c(n1c1ccccc41)C32 (centres undefined),6.7%,nt,-0.7%,nt,nt,nt
COc1ccc(CCC(=O)Nc2ccc(C)c([N+](=O)[O-])c2)cc1,2.2%,-0.5%,10µM*,12.6µM*,?,nt
NC(CCC(=O)NC(CCSC(CC(=O)O)C(=O)O)C(=O)NCC(=O)O)C(=O)O (centres undefined),2.1%,-1.8%,5.3%,-6.0%,nt,nt
CCOC(=O)CNC(=O)CSc1nccn1Cc1ccco1,2.4%,nt,-0.9%,nt,nt,nt
CCOc1c2ccc(C(=O)NCc3ccc(C)cc3)cc2nn1CC,-9.8%[38.3 µM],4.0%,?,?,77.3,8.0
COc1ccc(CN(Cc2ccc(C(=O)O)cc2)C(=S)Nc2ccccc2F)cc1OC,-3.5%,nt,12.6µM*,nt,nt,nt
CSc1ccccc1C(=O)NCCSC(C)(C)C,11.0%[38.3 µM],-2.4%,0.6%,25.1µM*,51.5,9.3
COc1ccc(CC(=O)Nc2sc3c(c2C(=O)Nc2cccc(C)c2)CCCCC3)cc1,nt,nt,nt,nt,nt,-9.4
Cn1c(SCc2nnc3n2CCCCC3)nc2ccccc21,20.8%[38.3 µM],-2.1%,8.5%,25.1µM*,-29.0,0.3
COc1ccc(C2CC(=O)N3CN(c4ccc(C)c(Cl)c4)CSC3=C2C#N)cc1 (centres undefined),-21.9%[38.3 µM],-26.9%,3.16µM*,?,63.0,-1.9
Cc1ccccc1N1C(=O)CC(Nc2ccc3c(c2)OCO3)C1=O (centres undefined),7.3%,nt,-6.6%,nt,nt,nt
CCCCn1c(SCn2nnc3ccccc3c2=O)nc2cc(C(=O)OC)ccc2c1=O,4.3%[38.3 µM],1.6%,-2.2%,-4.9%,39.8,8.0
CC(C)c1ccccc1NC(=O)CN(c1ccccc1)S(=O)(=O)N(C)C,nt,nt,nt,nt,nt,-0.7
COc1ccc(OC)c(NC(=O)COC(=O)c2ccc(-n3cnnn3)cc2)c1,nt,-4.3%,-1.0%,nt,-16.1,3.4
O=C(c1c(F)cccc1F)N1CCN(c2ccccc2F)CC1,2.9%[38.3 µM],2.1%,-5.4%,-16.0%,-82.0*,15.5
COC(=O)c1oc(-c2ccc(Cl)cc2)nc1C,3.1%,nt,25.1µM*,nt,nt,nt
SMILES,IMPase Li inh,ALOX12 inhib,ALDH1A1 block,HPGD inh,PNC inhibitor,IMPase cell inh
CC1CCN(C(=O)CCCOc2ccc(Cl)cc2)CC1,21.1%,-6.6%,?,2.82µM*,-4.4,nt
Cc1ccccc1-c1cc(Nc2ccccc2)ncn1,-9.6%,nt,?,nt,nt,nt
CC(C)(C(O)c1ccc([N+](=O)[O-])cc1)[N+](=O)[O-] (centres undefined),14.8%,nt,?,-3.5%,nt,nt
CC(C)(C)OC(=O)N1CCC(C(=O)N2CCCCCC2)CC1,-2.2%,0.9%,12.8%,14.1µM*,?,?
CC1CCN(c2c(NCc3ccc(C(=O)N4CCc5ccccc54)cc3)c(=O)c2=O)CC1,5.7%[38.3 µM],1.4%,?,17.8µM*,?,-1.2
CC(=O)c1c(N(C)C)ccnc1C(F)(F)F,7.6%[38.3 µM],3.0%,9.2%,-12.3%,5.8,1.5
